Results as given in PubChem BioAssay (NCI).
About 83,000 compounds went through this panel and 20% of them were active in at least one assay; those are over-represented in the sample as a whole.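 Note: values are percent growth. 100 is the growth of untreated cells, values between 100 and 0 indicate rising inhibition; between -100 and 0 indicates cell death.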 A number with no mark means an inactive call. Active and inactive are the calls of the source. Rule for the calls: active = growth percent below 10; inactive = the rest.

These molecules were tested on SNB-19 CNS (assay: NCI-60 one-dose screen, 48 h (100 = growth as untreated, 0 = no growth, -100 = all killed)). Settings: 10 µM.

| SMILES | growth |
| --- | --- |
| Cc1ccc(/C=C/C(=O)c2ccc(NC(=O)CSc3nnc(-c4c[nH]c5ccccc45)n3-c3ccccc3)cc2)cc1 | 87.9% |
| O=C(Nc1nc2ccc([N+](=O)[O-])cc2s1)Nc1cc(Cl)ccc1I | 4.09% (active) |
| Cc1ccc(C(=O)CSc2nnc(-c3c[nH]c4ccccc34)n2-c2ccccc2)cc1 | 19.7% |
| COc1ccc2[nH]c(O)c(N=NC(=O)c3cc(-c4ccc(C)cc4)nc4ccccc34)c2c1 | 95.1% |
| Cn1cc(/C=N/Nc2cccc(Cl)n2)c2ccccc21 | 76.9% |
| N#Cc1ccc(-c2nn(-c3ccc(C(=O)O)cc3)cc2CNc2ccc(Cl)cc2)cc1 | 75.9% |
| O=c1[nH]c2ccccc2cc1CSc1ccc(Nc2nccc(-c3ccc4ccccc4c3)n2)cc1 | 71.2% |
| OCCCNc1oc(-c2ccccc2)nc1[P+](c1ccccc1)(c1ccccc1)c1ccccc1 | 4.56% (active) |
| COc1ccc(C(=O)/C=C/c2cc(C(F)(F)F)cc(C(F)(F)F)c2)cc1S(N)(=O)=O | -100% (active) |
| CS(=O)(=O)Nc1ccc(-c2ccc3c(c2)ncn3-c2ccc(NC(=O)Nc3ccc(Cl)c(C(F)(F)F)c3)cc2)cc1 | -89.3% (active) |
| O=c1nc(-c2ccccc2)cc(-c2cc3ccccc3nc2Cl)[nH]1 | 13% |
| COc1cccc(/C=C2\N=C(C)N(CCc3ccc(S(N)(=O)=O)cc3)C2=O)c1 | 95.1% |
| O=S(=O)(Nc1ncccn1)c1ccc(-n2c(-c3ccccc3)nc(-c3ccccc3)c2-c2ccccc2)cc1 | 82.3% |
| Cc1ccc(-c2nc(Nc3ccc(S(N)(=O)=O)cc3)c3ccccc3n2)cc1 | 60.6% |
| COc1ccc(C(C)=C(c2ccc(OCCCN(C)C)cc2)c2ccc(OCCCN(C)C)cc2)cc1 | -97.4% (active) |
| COC[C@@H](CC(C)C)N=C1NC(=O)/C(=C/c2ccc3ncsc3c2)N1 | 11.5% |
| Cc1ccc(-c2nc3ccc(C(=O)N=Nc4c(O)[nH]c5ccc(Cl)cc45)cc3[nH]2)cc1 | -24% (active) |
| COc1cccc(/C=N/NC(=O)c2ccc3nc(-c4ccc(Cl)cc4)[nH]c3c2)c1O | -98.6% (active) |
| N#Cc1ccc(-c2nn(-c3ccc(C(=O)O)cc3)cc2CNc2ccc(Oc3ccccc3)cc2)cc1 | 28.6% |

| SMILES | growth |
| --- | --- |
| CC(=O)c1ccc(Nc2nc(SCCC(C)C)nc(-c3ccc(F)cc3)c2C#N)cc1 | 20.4% |
| Cc1cc(C)nc(NS(=O)(=O)c2ccc(N/C(N)=N/c3nccc(-c4ccccc4)n3)cc2)n1 | 77.8% |
| COc1cccc(-c2ccnc(/N=C(\N)Nc3ccc(S(=O)(=O)Nc4nc(C)cc(C)n4)cc3)n2)c1 | 101% |
| CC(=O)C1=C(C)NC(SCC(=O)Nc2ccc(S(=O)(=O)Nc3cc(C)on3)cc2)=NC1c1ccccc1 (configuration not stated) | 102% |
| COc1cccc2nc(Nc3ccc(F)c(NC(=O)c4ccc(CN5CCN(C)CC5)c(C(F)(F)F)c4)c3)ccc12 | -49.2% (active) |
| CNCc1cccc2c1OCCCCCC[C@@](C)(O)CC1(CC1)S(=O)(=O)c1ccc(cc1)-c1cnc(N)c(n1)C(=O)N2 | -97.4% (active) |
| CN(C)c1ccc(/C=C/c2nc3ccccc3c(=O)n2CC(=O)Nc2ccccc2)cc1 | 62.9% |
| O=C1CCC(N2Cc3c(C#CCCCNC(=O)c4ccc(NC(=O)[C@@H]5NC6(CCCCC6)[C@@]6(C(=O)Nc7cc(Cl)ccc76)[C@H]5c5cccc(Cl)c5F)cc4)cccc3C2=O)C(=O)N1 (some centres not stated) | 58.8% |
| O=C(N/N=C/c1ccc(-c2cccc([N+](=O)[O-])c2)o1)c1[nH]c2ccc(Br)cc2c1-c1ccccc1 | 32.9% |
| O=C(c1ccc(Cl)cc1)C1[C@H](c2ccccc2Br)[C@@H](c2ccccc2)NC12C(=O)Nc1ccc(Br)cc12 (some centres not stated) | 36.2% |
| O=C(c1ccc(Cl)cc1)C1[C@H](c2ccccc2Br)[C@@H](c2ccccc2)NC12C(=O)Nc1ccccc12 (some centres not stated) | 31.6% |
| O=C(Nc1cc(Cl)cc(Cl)c1)Nc1cc(Cl)cc(Cl)c1 | 5.6% (active) |
| CC(C)C1=C[C@@]23CC[C@@H]4[C@](C)(CCC[C@]4(C)C(=O)NCc4ccccc4)[C@H]2C[C@@H]1[C@H]1C(=O)CCC(=O)[C@H]13 | 83.2% |
| COc1ccc(Nc2nc(N)n(Cc3cccc(Br)c3)n2)cc1 | 18.6% |
| O=S(=O)(Nc1ncccn1)c1ccc(-n2c(-c3ccc(Br)cc3)nc(-c3ccccc3)c2-c2ccccc2)cc1 | 23.3% |
| Clc1cccc(N/N=C/c2c[nH]c3ccccc23)n1 | 43.2% |
| COc1ccc2c(c1)N=C(C(=O)O)/C2=C/c1sc(Nc2ccc(O)cc2)nc1O | 70.1% |
| CCCCCc1ccc(S(=O)(=O)N(C(C)=O)c2cc(-c3csc(N(C)C(C)=O)n3)ccc2N2CCN(C)CC2)cc1 | 32.2% |
